Source: PubChem BioAssay (NCATS)
Unmarked numbers belong to inactive results. Records with an inconclusive call do not appear. Where a call stands in place of a potency, no number is given. Active and inactive are the calls of the source. Calls follow the shape of the dose curve; as a rule, active = well fitted curve in the direction sought with a large enough effect; inconclusive = small, poorly fitted or top-dose-only effect, or another doubt; inactive = no such curve, though single readings can be large; an effect the other way counts as inactive or inconclusive.

Assays:
[1] = HPAF-II 24hr Apoptosis Induction qHTS against the NCATS CANVASS Library (AID 1347356)
Method in brief: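 HPAF-II cells (500/well) exposed to compounds in 11-point series for 24 h at 37 degrees C; caspase-3/7 activity read by Caspase-Glo luminescence after 15 min at room temperature. Doxorubicin titration as control.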

[2] = HEK293 24hr Apoptosis Induction qHTS against the NCATS CANVASS Library (AID 1347359)
Method in brief: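 HEK293 cells, 500 per well, exposed to an 11-point compound series for 24 hours at 37 degrees C. Caspase 3/7 activity read by Caspase-Glo luminescence (DEVD substrate) after 15 min at room temperature.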

[3] = tested on: NAD(P)H diaphorase (Clostridium kluyveri); test: Diaphorse counterscreen qHTS: Assay Interference Panel against the NCATS CANVASS Library (AID 1347362)
Method in brief: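 Clostridium kluyveri diaphorase in PBS + 0.01% Tween-20 preincubated 15 min with compounds. Resazurin and NADH then added for 5 min at room temperature in the dark; resorufin fluorescence read (ex 525, em 598).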

[4] = qHTS for ATAD5 Agonist screened against the NCATS CANVASS Library (AID 1347367);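 also: luciferase reporter driven by ATAD5 which rises upon DNA damage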
Method in brief: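 HEK293T-ATAD5 luc reporter; 2000 cells/well; 5hr settle; cpd 11-pt qHTS; 16hr 37C 5% CO2 dark; viability by CellTiter-Fluor (AFC fluorescence); then luciferase luminescence, 30min RT.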

[5] = G06 Cancer Cell Toxicity qHTS against the NCATS CANVASS Library (AID 1347368); also: nearly all actives have a fitted effect of over 60% in size; also: potency is read from the fitted curve at half-maximal effect
Method in brief: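 G06 dog glioma cells, 500 per well, exposed 72 hr at 37C, 5% CO2 to compounds in an 11-point series. Cytotoxicity read as ATP content by CellTiterGlo luminescence.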

[6] = qHTS for ATAD5 Antagonist screened against the NCATS CANVASS Library (AID 1347370); also: nearly all actives have a fitted effect of over 65% in size; also: potency is read from the fitted curve at half-maximal effect;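 as to activity change, negative = inhibition: HEK293T cells carrying an ATAD5 luciferase reporter co-treated with 10 µM 5-fluorouridine; series mostly up to about 46 µM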
Method in brief: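 HEK293T cells with stably integrated ATAD5-luciferase reporter, 2000/well, 5 h attachment; compounds plus 10 µM 5-fluorouridine, 16 h at 37 °C. Luciferase luminescence read, with CellTiter-Fluor viability read first.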

[7] = J3T Cancer Cell Toxicity qHTS against the NCATS CANVASS Library (AID 1347371); also: potency is read from the fitted curve at half-maximal effect
Method in brief: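 J3T dog glioma cells, 500 per well, treated 72 h at 37C with compounds (11-point qHTS); viability from ATP content by CellTiterGlo luminescence; bortezomib titration as control.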

[8] = target: Nuclear receptor subfamily 1 group I member 3 (Homo sapiens) (UniProt Q14994); test: qHTS for Constitutive Androstane Receptor (CAR) Antagonist screened against the NCATS CANVASS Library (AID 1347372); also: potency is read from the fitted curve at half-maximal effect;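 as to activity change, negative = inhibition: cells stimulated with 50 nM CITCO agonist so inhibition reflects antagonism; series mostly up to about 46 µM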
Method in brief: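 HepG2 cells stably carrying hCAR and CYP2B6-2.2kb luciferase reporter, 2500 cells/well, compound with 50 nM CITCO agonist for 24hr at 37C. ONE-Glo luminescence measured CAR activity; CellTiter-Fluor read viability.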

[9] = target: Nuclear receptor subfamily 1 group I member 3 (Homo sapiens) (UniProt Q14994); test: qHTS for Constitutive Androstane Receptor (CAR) Agonist screened against the NCATS CANVASS Library (AID 1347373);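 also: every well also contained 1.5 µM PK11195 alongside the test compound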; also: potency is read from the fitted curve at half-maximal effect
Method in brief: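 HepG2 cells stably carrying hCAR and a CYP2B6-2.2kb luciferase reporter, treated 24hr at 37C with compounds plus 1.5uM PK11195; activation by ONE-Glo luminescence, viability by CellTiter-Fluor.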

[10] = 10-beta competent E. coli microbial cell viability qHTS against the NCATS CANVASS Library (AID 1347376); also: series mostly up to about 46 µM
Method in brief: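 10-beta competent E. coli (0.2 OD) were exposed overnight at 37C to compounds in an 11-point series. Viability was read as ATP-dependent BacTiter-Glo luminescence after 20 min at room temperature.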

[11] = qHTS for H2AX Agonists against the NCATS CANVASS Library (AID 1347378);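 also: phospho-H2AX S139 level in CHO-K1 lysates by TR-FRET emission ratio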
Method in brief: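 CHO-K1, 1000 cells/well, o/n 37C; cpd several conc, 3 hr 37C, 0.76% DMSO; lyse 30 min RT; cryptate anti-pH2AX(S139) + d2 anti-H2AX, 24 hr RT; HTRF 665/620.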

[12] = Inflammasome Signaling qHTS Counterscreen: IL-1-beta AlphaLISA counterscreen against the NCATS CANVASS Library (AID 1347381);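 also: cell-free check with purified IL-1β in medium and no THP-1 cells; series mostly up to about 57 µM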
Method in brief: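 Cell-free interference check: compounds added to medium spiked with 4 pg purified IL-1β. Anti-IL-1β acceptor beads (6 ug/mL) with 0.6 nM biotinylated antibody added for 1 h at RT, then streptavidin donor beads (24 ug/mL) for 30 min in the dark. AlphaLISA read at 680/615 nm.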

[13] = qHTS assay for small molecule disruptors of mitochondrial membrane potential screened against the NCATS CANVASS Library (AID 1347389); also: potency is read from the fitted curve at half-maximal effect; nearly all actives have a fitted effect of over 60% in size
Method in brief: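 HepG2 cells (2,000/well) plated overnight, then exposed to compounds in 11-point qHTS series for 1 h at 37C before 30 min Mito-MPS dye; depolarization read as fall in red aggregate (590 nm) to green monomer (535 nm) fluorescence.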

[14] = Secretion counterscreen for inhibitors of the SERCaMP assay screened against the NCATS CANVASS Library (AID 1347390);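 also: light from luciferase secreted into medium read as a measure of general secretion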; also: potency is read from the fitted curve at half-maximal effect; as to activity change, negative = inhibition: series mostly up to about 77 µM
Method in brief: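 SH-SY5Y-GLuc STOP cells; 4 h attach; cpds 0.001 - 77 uM (qHTS, 11 pts), 20 h 37C/5% CO2; coelenterazine in glow buffer; luminescence, 5 s exposure.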

[15] = qHTS for activators of dead-cell proteases activity screened against the NCATS CANVASS Library (AID 1347392);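 also: luminescence from protease leaking out of membrane-damaged cells cleaving impermeant substrate; rising signal means more cytotoxicity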; also: potency is read from the fitted curve at half-maximal effect
Method in brief: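 HepG2 cells, 2000/well, attached 18 h at 37C, then exposed to compounds (11-point qHTS) for 5 h. Dead-cell protease release read as luminescence from cell-impermeant AAF-aminoluciferin substrate after 15 min at room temperature.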

[16] = Vero-766 cells viability qHTS against the NCATS CANVASS Library: Counterscreen for Zika virus inhibition assay (AID 1347394); also: nearly all actives have a fitted effect of over 60% in size; also: potency is read from the fitted curve at half-maximal effect; as to activity change, negative = cytotoxic: series mostly up to about 46 µM
Method in brief: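 Vero 766, no virus; 1000 cells/well; o/n attach; cpd 11-pt; 72 h, 37C, 5% CO2; CTG luminescence; cell-free media wells = 100% inhibition.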

[17] = HPAF-II 18hr Apoptosis Induction qHTS against the NCATS CANVASS Library (AID 1347360)
Method in brief: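 Seed HPAF-II cells at 500/well in DMEM + 10% FBS, pin-transfer compounds, incubate 18 hours at 37 degrees C/5% CO2, add Caspase-Glo 3/7 reagent, wait 15 min, read luminescence.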

[18] = qHTS for Hypoxia signaling pathway (HIF-1) agonists against the NCATS CANVASS Library (AID 1347375)
Method in brief: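 HRE-bla ME-180 cells (0.5% dialyzed FBS) were pre-incubated 5 hrs at 37C, then exposed to compounds in an 11-point series for 17 hrs. Read-out was CCF4-AM beta-lactamase FRET (460/530 nm emissions), with CellTiter-Glo viability in the same wells.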

[19] = Cytotoxicity qHTS for assessment of Hepg2 cells membrane integrity screened against the NCATS CANVASS Library (AID 1347387)
Method in brief: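 HepG2 cells (2000/well) attached overnight, then exposed 5 hr at 37C to compounds in an 11-point series (0.59 nM - 46 uM final). LDH release from damaged membranes read fluorometrically (CytoTox-ONE; 560/590 nm) after 10 min at room temperature.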

[20] = qHTS for Activators of p53 Stress Response Pathway screened against the NCATS CANVASS Library (AID 1347388)
Method in brief: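 p53RE-bla HCT-116 cells (4000/well) were pre-incubated for 5 h, then treated with compound (11 points) for 16 h at 37C. After 2 h with CCF4, the 460/530 nm ratio gave reporter activation; CellTiter-Glo measured viability.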

Sequence of Nuclear receptor subfamily 1 group I member 3 (Homo sapiens) (Q14994 whole entry, looked up): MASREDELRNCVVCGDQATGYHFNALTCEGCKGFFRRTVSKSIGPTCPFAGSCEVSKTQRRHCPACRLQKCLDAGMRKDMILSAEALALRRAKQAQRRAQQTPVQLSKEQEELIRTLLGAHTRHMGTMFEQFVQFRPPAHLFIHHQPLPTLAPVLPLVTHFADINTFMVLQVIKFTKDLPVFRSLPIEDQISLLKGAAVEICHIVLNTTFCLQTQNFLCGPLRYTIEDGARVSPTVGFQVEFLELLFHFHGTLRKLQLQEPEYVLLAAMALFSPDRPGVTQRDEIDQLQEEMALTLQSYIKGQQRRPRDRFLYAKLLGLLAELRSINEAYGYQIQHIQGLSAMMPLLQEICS

In the case of CO/C=C/C(=O)c1cc2cnc3c(N)cc(=NC(=O)C(C)C)c([nH]1)c23, the outcome [1] was “inactive”, the Potency [2] was “inactive” and the Potency [3] was “inactive”. For the same compound, the Potency [4] was “inactive”, the Potency [5] was 0.132 µM (active) and the Potency [6] was 0.741 µM (active). The Potency [7] was 0.743 µM (active), the Potency [8] was 0.295 µM (active) and the Potency [9] was “inactive”. For the same compound, the outcome [10] was “inactive”, the Potency [11] was “inactive” and the outcome [12] was “inactive”. For the same compound, the Potency [13] was 3.31 µM (active), the Potency [14] was 1.72 µM (active) and the Potency [15] was 23.4 µM (active). The Potency [16] was 0.524 µM (active).

For CC[C@H](O)CCCCC[C@@H]1NC(=O)[C@H]2CCCCN2C(=O)[C@H]([C@H](C)CC)NC(=O)[C@H](Cc2cn(OC)c3ccccc23)NC1=O, the outcome [1] was “inactive”, the Potency [2] was “inactive” and the Potency [17] was “inactive”. For the same compound, the Potency [3] was “inactive”, the Potency [4] was “inactive” and the Potency [9] was “inactive”. For the same compound, the outcome [18] was “inactive”, the outcome [10] was “inactive” and the outcome [12] was “inactive”. For the same compound, the outcome [19] was “inactive”, the Potency [20] was “inactive” and the Potency [14] was “inactive”. For the same compound, the Potency [15] was “inactive” and the Potency [16] was 6.6 µM (active).

With O=C1c2c(O)cc(O)cc2OC(c2ccc(O)cc2)C1O (stereo unspecified) the outcome [1] was “inactive”, the Potency [2] was “inactive” and the Potency [17] was “inactive”. For the same compound, the Potency [3] was “inactive”, the Potency [4] was “inactive” and the Potency [5] was “inactive”. For the same compound, the Potency [6] was “inactive”, the Potency [7] was “inactive” and the Potency [8] was “inactive”. For the same compound, the Potency [9] was “inactive”, the outcome [18] was “inactive” and the outcome [10] was “inactive”. For the same compound, the outcome [12] was “inactive”, the outcome [19] was “inactive” and the Potency [20] was “inactive”. For the same compound, the Potency [13] was 11.7 µM (active), the Potency [15] was “inactive” and the Potency [16] was “inactive”.

For COc1c(O)cc2c(c1O)C(=O)c1c(coc1C)C2=O, the outcome [1] was “inactive”, the Potency [2] was “inactive” and the Potency [17] was “inactive”. For the same compound, the Potency [3] was “inactive”, the Potency [4] was “inactive” and the Potency [6] was “inactive”. The Potency [7] was “inactive”, the Potency [8] was “inactive” and the Potency [9] was “inactive”. For the same compound, the outcome [18] was “inactive”, the outcome [10] was “inactive” and the Potency [11] was “inactive”. The outcome [12] was “inactive”, the outcome [19] was “inactive” and the Potency [13] was 10.5 µM (active). For the same compound, the Potency [14] was “inactive”, the Potency [15] was “inactive” and the Potency [16] was “inactive”.

For COC(=O)c1cc2cc3c(c(O)c2c(=O)o1)OC1(CC3)CC2=C(O1)C(=O)c1c(O)c(OC)cc(OC)c1C2=O (stereo unspecified), the outcome [1] was “inactive”, the Potency [2] was “inactive” and the Potency [17] was “inactive”. For the same compound, the Potency [4] was “inactive”, the Potency [6] was “inactive” and the Potency [7] was “inactive”. The Potency [8] was “inactive”, the Potency [9] was “inactive” and the outcome [18] was “inactive”. For the same compound, the outcome [10] was “inactive”, the outcome [12] was “inactive” and the outcome [19] was “inactive”. For the same compound, the Potency [13] was 3.31 µM (active), the Potency [15] was “inactive” and the Potency [16] was 26.3 µM (active).

COc1ccc([C@@H]2CC(=O)c3c(cc(O)c(C/C=C(\C)CCC=C(C)C)c3O)O2)cc1 showed a caspase activation [1] of 3.45% [at 9.19 µM], an activation [2] of 2.74% [at 9.19 µM] and a caspase activation [17] of -1.9% [at 9.19 µM]. For the same compound, the activity change, negative = inhibition [3] was -4.24% [at 11.5 µM], the activation [4] was -1.01% [at 9.19 µM] and the outcome [5] was “inactive [at 9.19 µM]”. The activity change, negative = inhibition [6] was -0.0168% [at 9.19 µM], the outcome [7] was “inactive [at 9.19 µM]” and the activity change, negative = inhibition [8] was 30.2% [at 9.19 µM]. The Potency [9] was 3.05 µM (active), the activation [18] was 1.16% [at 7.64 µM] and the activity change, negative = cytotoxic [10] was -2.49% [at 9.19 µM]. For the same compound, the activation [11] was 3.21% [at 15.3 µM], the activity change, negative = inhibition [12] was -7.89% [at 11.5 µM] and the cytotoxicity (LDH release) [19] was -0.251 [at 9.19 µM]. For the same compound, the activation [20] was 21.1% [at 9.19 µM], the Potency [13] was 3.84 µM (active) and the activity change, negative = inhibition [14] was 35.7% [at 15.3 µM]. It also gave an activation (cytotoxicity) [15] of -1.61% [at 9.19 µM] and an activity change, negative = cytotoxic [16] of -18.7% [at 9.19 µM].
